Of roughly 8,800 targets only a part is listed; those with a hit were picked by preference. About 0.5% of all pairs of compound and target were hits.
Compound: Cc1nc(Nc2ncc(C(=O)Nc3c(C)cccc3Cl)s2)cc(N2CCN(CCO)CC2)n1 [dasatinib]
Experiment: log2 fold change, soluble protein after heating vs DMSO (PISA); higher = thermal stabilisation; K562 lysate, 10 uM; active = over 0.2 and 3.5 SD of the protein, either way, in both replicates (recomputed)
In short: (§1)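 K562 pellets were dounce-homogenised in PBS pH 7.4 containing 1 mM MgCl2, and the crude extract, at 1 mg/mL protein, was exposed to 10 μM compound for 30 min. Aliquots were heated for 3 min across 48°C-58°C, pooled, brought to 0.5% NP-40 at 4°C and spun at 21,000xg for 90 min, with the supernatant taken as soluble protein. TMTpro 16plex LC-MS/MS with equalised channel sums quantified that protein. Values are log-two fold changes in thermal stability relative to solvent controls, taken from duplicates.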

Chain of UniProt P51532 (P51532 whole entry, looked up): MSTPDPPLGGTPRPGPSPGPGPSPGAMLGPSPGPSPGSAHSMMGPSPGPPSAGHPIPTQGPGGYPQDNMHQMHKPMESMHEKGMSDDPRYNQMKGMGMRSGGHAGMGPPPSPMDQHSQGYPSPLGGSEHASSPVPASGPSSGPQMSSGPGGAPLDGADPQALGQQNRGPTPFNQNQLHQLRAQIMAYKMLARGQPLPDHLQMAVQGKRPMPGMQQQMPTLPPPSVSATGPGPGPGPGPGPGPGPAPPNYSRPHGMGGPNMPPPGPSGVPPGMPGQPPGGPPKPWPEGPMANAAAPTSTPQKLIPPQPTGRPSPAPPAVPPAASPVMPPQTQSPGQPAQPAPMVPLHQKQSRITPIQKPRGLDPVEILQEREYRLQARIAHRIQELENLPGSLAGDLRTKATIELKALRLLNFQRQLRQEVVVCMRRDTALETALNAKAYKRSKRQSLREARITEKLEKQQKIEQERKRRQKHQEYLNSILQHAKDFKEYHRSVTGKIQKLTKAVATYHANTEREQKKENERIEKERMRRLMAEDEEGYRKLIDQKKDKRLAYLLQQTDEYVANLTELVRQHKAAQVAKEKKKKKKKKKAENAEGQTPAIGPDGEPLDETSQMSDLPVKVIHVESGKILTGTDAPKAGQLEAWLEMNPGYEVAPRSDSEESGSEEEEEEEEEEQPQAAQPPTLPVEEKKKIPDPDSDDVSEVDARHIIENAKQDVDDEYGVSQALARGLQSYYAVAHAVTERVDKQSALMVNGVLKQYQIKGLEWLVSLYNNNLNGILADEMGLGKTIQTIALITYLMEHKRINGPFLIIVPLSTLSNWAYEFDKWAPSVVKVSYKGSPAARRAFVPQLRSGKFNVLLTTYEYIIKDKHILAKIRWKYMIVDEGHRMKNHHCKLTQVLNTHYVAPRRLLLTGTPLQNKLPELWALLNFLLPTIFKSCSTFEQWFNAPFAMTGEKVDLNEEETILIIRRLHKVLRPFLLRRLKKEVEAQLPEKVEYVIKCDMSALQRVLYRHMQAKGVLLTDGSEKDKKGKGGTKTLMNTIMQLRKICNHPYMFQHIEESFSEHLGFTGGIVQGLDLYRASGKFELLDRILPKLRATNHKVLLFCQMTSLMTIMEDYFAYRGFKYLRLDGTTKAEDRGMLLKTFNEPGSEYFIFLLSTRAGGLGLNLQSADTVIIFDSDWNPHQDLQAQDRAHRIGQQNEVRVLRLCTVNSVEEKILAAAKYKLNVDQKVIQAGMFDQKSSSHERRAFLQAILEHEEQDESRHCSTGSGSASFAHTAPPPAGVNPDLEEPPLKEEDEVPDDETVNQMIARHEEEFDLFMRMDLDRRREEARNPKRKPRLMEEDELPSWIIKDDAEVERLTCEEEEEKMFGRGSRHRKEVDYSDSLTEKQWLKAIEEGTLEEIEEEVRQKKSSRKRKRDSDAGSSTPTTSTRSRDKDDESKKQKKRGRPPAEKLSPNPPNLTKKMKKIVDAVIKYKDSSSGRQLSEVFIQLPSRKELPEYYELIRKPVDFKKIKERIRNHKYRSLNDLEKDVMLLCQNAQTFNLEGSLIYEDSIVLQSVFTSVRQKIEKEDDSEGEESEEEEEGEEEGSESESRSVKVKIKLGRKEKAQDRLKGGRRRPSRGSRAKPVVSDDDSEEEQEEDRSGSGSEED
Chain of UniProt Q13487 (Q13487 whole entry, looked up): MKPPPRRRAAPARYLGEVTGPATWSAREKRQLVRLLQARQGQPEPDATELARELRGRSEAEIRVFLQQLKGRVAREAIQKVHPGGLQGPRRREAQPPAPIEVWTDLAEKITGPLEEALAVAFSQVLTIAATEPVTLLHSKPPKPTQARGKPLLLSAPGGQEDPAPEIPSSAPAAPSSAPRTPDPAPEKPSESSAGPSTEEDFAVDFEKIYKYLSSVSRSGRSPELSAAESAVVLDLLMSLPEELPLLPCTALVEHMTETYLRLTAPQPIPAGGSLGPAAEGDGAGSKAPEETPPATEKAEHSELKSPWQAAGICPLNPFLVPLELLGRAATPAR
Chain of UniProt Q9UHW9 (Q9UHW9 whole entry, looked up): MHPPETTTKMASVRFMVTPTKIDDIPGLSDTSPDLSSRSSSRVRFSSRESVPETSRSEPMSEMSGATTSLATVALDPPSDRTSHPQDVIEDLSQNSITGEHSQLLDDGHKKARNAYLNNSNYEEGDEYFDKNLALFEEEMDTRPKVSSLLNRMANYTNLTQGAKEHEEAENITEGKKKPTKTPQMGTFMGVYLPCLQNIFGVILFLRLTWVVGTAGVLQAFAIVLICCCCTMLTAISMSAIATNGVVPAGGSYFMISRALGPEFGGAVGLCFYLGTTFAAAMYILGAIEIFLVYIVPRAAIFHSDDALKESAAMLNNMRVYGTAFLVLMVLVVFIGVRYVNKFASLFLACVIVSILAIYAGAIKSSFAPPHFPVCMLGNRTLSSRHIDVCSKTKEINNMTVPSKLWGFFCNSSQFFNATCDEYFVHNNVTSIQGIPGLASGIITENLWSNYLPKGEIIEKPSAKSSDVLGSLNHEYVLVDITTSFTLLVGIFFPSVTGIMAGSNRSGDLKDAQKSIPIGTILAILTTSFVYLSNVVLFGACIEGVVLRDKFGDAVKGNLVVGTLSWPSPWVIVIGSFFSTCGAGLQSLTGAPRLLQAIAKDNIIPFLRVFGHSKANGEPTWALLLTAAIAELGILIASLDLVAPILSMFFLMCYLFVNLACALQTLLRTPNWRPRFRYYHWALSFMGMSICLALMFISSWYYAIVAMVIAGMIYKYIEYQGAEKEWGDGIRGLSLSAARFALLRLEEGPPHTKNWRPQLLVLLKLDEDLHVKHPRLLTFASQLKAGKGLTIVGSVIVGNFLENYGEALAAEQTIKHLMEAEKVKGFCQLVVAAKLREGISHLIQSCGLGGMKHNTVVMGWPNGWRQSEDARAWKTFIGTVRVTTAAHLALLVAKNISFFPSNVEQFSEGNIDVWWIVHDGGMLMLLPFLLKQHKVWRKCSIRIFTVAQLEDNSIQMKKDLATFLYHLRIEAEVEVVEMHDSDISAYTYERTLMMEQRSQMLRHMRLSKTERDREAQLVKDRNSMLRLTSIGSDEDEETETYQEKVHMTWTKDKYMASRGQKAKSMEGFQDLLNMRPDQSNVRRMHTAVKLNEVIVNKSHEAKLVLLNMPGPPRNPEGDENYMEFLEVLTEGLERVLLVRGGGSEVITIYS
Chain of UniProt Q9P289 (Q9P289 whole entry, looked up): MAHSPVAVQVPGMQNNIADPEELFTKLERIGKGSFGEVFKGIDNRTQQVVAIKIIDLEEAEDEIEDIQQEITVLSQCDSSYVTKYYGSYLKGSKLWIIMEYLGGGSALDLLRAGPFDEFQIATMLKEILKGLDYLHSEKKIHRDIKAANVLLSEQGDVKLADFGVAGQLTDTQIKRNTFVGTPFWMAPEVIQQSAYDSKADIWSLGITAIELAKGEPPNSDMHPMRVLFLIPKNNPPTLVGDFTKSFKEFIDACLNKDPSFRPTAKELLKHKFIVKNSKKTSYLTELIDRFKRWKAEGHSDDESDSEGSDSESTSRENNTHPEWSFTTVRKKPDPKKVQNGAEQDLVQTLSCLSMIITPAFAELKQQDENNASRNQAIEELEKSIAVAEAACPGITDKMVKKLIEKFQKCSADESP
Chain of UniProt P49675 (P49675 whole entry, looked up): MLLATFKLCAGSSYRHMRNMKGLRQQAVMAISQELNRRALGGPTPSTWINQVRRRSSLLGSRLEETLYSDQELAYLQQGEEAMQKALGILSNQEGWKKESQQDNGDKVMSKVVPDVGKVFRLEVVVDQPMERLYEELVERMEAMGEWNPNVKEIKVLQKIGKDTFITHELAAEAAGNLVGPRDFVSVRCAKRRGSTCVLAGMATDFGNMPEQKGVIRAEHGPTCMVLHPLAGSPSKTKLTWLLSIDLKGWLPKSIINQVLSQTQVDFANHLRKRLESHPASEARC
Chain of UniProt Q9NP59 (Q9NP59 whole entry, looked up): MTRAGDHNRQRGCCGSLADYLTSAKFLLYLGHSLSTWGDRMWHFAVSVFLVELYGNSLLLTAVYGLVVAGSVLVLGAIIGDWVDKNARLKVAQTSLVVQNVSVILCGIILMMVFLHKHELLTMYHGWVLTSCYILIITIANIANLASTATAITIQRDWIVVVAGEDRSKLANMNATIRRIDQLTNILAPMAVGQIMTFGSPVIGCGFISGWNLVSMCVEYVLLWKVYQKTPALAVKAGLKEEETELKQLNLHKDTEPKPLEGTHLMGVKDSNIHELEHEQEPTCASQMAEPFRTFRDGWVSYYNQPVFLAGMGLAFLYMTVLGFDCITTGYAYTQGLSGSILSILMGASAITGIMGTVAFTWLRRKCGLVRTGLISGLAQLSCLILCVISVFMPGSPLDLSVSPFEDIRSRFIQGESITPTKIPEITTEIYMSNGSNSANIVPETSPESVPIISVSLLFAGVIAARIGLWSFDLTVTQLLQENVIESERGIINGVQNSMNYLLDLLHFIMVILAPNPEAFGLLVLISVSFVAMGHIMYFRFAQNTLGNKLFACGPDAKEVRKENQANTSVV
Chain of UniProt Q9Y2H1 (Q9Y2H1 whole entry, looked up): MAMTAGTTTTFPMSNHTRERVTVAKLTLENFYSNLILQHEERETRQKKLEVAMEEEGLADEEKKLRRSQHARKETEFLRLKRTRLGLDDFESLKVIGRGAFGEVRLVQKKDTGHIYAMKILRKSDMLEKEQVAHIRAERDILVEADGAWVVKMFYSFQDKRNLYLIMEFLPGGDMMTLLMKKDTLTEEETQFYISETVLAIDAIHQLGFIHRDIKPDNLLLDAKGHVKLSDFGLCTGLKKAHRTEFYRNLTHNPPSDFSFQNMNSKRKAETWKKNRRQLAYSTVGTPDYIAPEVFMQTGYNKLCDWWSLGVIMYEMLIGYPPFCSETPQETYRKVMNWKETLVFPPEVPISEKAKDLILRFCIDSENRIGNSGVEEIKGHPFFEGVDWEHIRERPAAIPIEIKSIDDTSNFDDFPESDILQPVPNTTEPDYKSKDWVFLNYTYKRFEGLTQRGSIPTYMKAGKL

log2 fold change, inactive:
SNRPD2 (UniProt K7EJB5) -0.026
SNAPC2 (UniProt Q13487) -0.24
STAR (UniProt P49675) 0.046
SLC12A6 isoform 2 (UniProt Q9UHW9) -0.072
SMARCA4 isoform 4 (UniProt P51532) -0.037
SYK (UniProt P43405) -0.067
SKP2 (UniProt Q13309) -0.004
SLU7 (UniProt O95391) -0.025
SZT2 (UniProt Q5T011) 0.04
SLC40A1 (UniProt Q9NP59) -0.077
STK26 isoform 3 (UniProt Q9P289) 0.181
SLC25A36 (UniProt Q96CQ1) 0.012
STK38L (UniProt Q9Y2H1) -0.002
SMPD2 (UniProt O60906) -0.169
SHB (UniProt Q15464) 0.05
STK17B (UniProt O94768) -0.063
TAF11 (UniProt Q15544) -0.142

Compound: Cc1ncc(-c2ccnc(Nc3ccc(S(C)(=O)=O)cc3)n2)n1C(C)C
Experiment: as above
In short: as §1

log2 fold change, inactive:
STK17A (UniProt Q9UEE5) 0.249
SNRPD2 (UniProt K7EJB5) -0.094
SNAPC2 (UniProt Q13487) -0.067
STAR (UniProt P49675) -0.019
TAOK2 isoform 2 (UniProt Q9UL54) -0.01
SMARCA4 isoform 4 (UniProt P51532) 0.037
SLC41A1 (UniProt Q8IVJ1) 0.07
SSX5 isoform 2 (UniProt O60225) 0.064
STAU1 isoform 3 (UniProt O95793) -0.023
SYK (UniProt P43405) 0
SIN3B (UniProt O75182) 0.839
SKP2 (UniProt Q13309) 0.003
SLU7 (UniProt O95391) 0.047
SZT2 (UniProt Q5T011) 0.02
SLC40A1 (UniProt Q9NP59) 0.015
SNIP1 (UniProt Q8TAD8) -0.078
SLC25A36 (UniProt Q96CQ1) 0.04
STK38L (UniProt Q9Y2H1) -0.009
SLC35A3 isoform 2 (UniProt Q9Y2D2) -0.049
SNAP23 isoform 2 (UniProt O00161) -0.054
SLCO4A1 (UniProt Q96BD0) 0.008
STK17B (UniProt O94768) -0.197
TAF11 (UniProt Q15544) -0.034

Compound: Cn1cc(-c2ccc3c(c2)CCN3C(=O)Cc2cccc(C(F)(F)F)c2)c2c(N)ncnc21
Experiment: as above
In short: as §1

log2 fold change, inactive:
SNRPD2 (UniProt K7EJB5) -0.084
SNAPC2 (UniProt Q13487) -0.122
STAR (UniProt P49675) 0.011
SLC12A6 isoform 2 (UniProt Q9UHW9) 0.206
SMARCA4 isoform 4 (UniProt P51532) 0.035
SYK (UniProt P43405) 0.01
SRC isoform 2 (UniProt P12931) -0.023
SKP2 (UniProt Q13309) 0.045
SLU7 (UniProt O95391) 0.013
SZT2 (UniProt Q5T011) -0.122
SLC40A1 (UniProt Q9NP59) -0.02
STK26 isoform 3 (UniProt Q9P289) -0.028
SLC25A36 (UniProt Q96CQ1) 0.085
STK38L (UniProt Q9Y2H1) 0.102
SMPD2 (UniProt O60906) -0.102
SHB (UniProt Q15464) 0.004
STK17B (UniProt O94768) 0.065
TAF11 (UniProt Q15544) -0.051

Compound: Cn1cc(CNCC2CCN(c3ncc(C(=O)NO)cn3)CC2)c2ccccc21 [quisinostat]
Experiment: as above
In short: as §1

log2 fold change, inactive:
SNRPD2 (UniProt K7EJB5) -0.267
SNAPC2 (UniProt Q13487) -0.021
STAR (UniProt P49675) -0.041
SLC12A6 isoform 2 (UniProt Q9UHW9) -0.011
SMARCA4 isoform 4 (UniProt P51532) -0.081
SLC41A1 (UniProt Q8IVJ1) 0.23
STAU1 isoform 3 (UniProt O95793) -0.11
SYK (UniProt P43405) -0.077
SIN3B (UniProt O75182) -0.079
SKP2 (UniProt Q13309) -0.193
SLU7 (UniProt O95391) 0.244
SLC40A1 (UniProt Q9NP59) -0.079
STK26 isoform 3 (UniProt Q9P289) 0.093
SLC25A36 (UniProt Q96CQ1) 0.045
STK38L (UniProt Q9Y2H1) -0.122
SPAG1 (UniProt Q07617) -0.037
SLC35A3 isoform 2 (UniProt Q9Y2D2) -0.241
SHB (UniProt Q15464) 0.072
STK17B (UniProt O94768) -0.255
TAF11 (UniProt Q15544) -0.085
